# Data reported in PubChem BioAssay (EPA / NIEHS).
# Values joined by “and” are separate entries in the source; they are usually repeats but may differ in a detail not shown here. Equal values may be shown once. Results filed as inconclusive are left out. Active and inactive are the calls of the source. The calls were made as follows: active = hit-call score of the fitted dose curve at least 0.9, where 1 is the maximum; inconclusive = response in the unintended direction; inactive = score below 0.9.
# Molecular target: Estrogen receptor (Homo sapiens) (UniProt P03372)
# Sequence (P03372 whole entry, looked up, the tested form may be a part): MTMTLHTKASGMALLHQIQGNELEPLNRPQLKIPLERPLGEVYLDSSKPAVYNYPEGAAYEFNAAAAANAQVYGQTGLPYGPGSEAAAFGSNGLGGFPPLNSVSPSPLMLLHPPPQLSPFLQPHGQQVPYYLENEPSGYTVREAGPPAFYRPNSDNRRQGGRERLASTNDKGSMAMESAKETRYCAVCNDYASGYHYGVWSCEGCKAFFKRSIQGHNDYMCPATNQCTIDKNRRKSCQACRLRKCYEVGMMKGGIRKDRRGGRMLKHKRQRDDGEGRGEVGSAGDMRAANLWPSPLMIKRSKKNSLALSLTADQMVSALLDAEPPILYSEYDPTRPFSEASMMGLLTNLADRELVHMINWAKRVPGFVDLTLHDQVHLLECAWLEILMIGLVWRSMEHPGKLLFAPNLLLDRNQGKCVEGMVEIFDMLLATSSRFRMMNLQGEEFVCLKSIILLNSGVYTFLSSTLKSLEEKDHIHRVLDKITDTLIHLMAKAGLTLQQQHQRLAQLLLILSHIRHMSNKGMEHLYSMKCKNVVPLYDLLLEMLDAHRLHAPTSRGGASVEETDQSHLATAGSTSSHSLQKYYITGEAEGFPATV
# Test: NVS_NR_hER: NovaScreen (NVS) Nuclear Receptor Binding Assay for human Estrogen Receptor (ER) (AID 2283348)
# Method in brief: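 MCF7-derived receptor extract, radiolabelled ligand, competitive displacement. Read: scintillation counts at 18 h. DMSO = negative control/baseline. Primary 25 uM duplicate; follow-up concentration–response.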
Compound,AC50,outcome
NC(=NCCCCCCN=C(N)/N=C(\N)Nc1ccc(Cl)cc1)/N=C(\N)Nc1ccc(Cl)cc1,9.07 µM (active) and 13.5 µM (active) and 19.2 µM (active),
Oc1c(Cl)cc(Cl)cc1Sc1cc(Cl)cc(Cl)c1O,,inactive
Nc1cc(Cl)c(-c2cc(Cl)c(N)cc2Cl)cc1Cl,0.0384 µM (active),
CCOC(=O)c1nc(C(Cl)(Cl)Cl)n(-c2ccc(Cl)cc2Cl)n1,,inactive
C[C@]12CC[C@@H]3c4ccc(O)cc4CC[C@H]3[C@@H]1CC[C@@H]2OC(=O)CCC1CCCC1,0.00446 µM (active),
c1ccc(CNc2ncnc3c2ncn3C2CCCCO2)cc1 (centres undefined),,inactive
O=C(c1cc(O)c(O)c(O)c1)c1ccc(O)c(O)c1O,,inactive
C=CC(=O)OCC(CO)(COCC(COC(=O)C=C)(COC(=O)C=C)COC(=O)C=C)COC(=O)C=C,,inactive
C=CC(C)(CCC=C(C)C)OC(C)=O (centres undefined),6.92 µM (active),
CCCCCCOC(=O)c1ccc(O)cc1,5.86 µM (active),
CCCCCCCCCCCC[N+](C)(C)CCCCCCCCCCCC,46.8 µM (active),
O=C(Nc1cccc([N+](=O)[O-])c1)c1cc2ccccc2cc1O,,inactive
O=C1Cc2ccccc2N1c1c(Cl)cccc1Cl,,inactive
N=C(N)c1ccc(OCCCCCOc2ccc(C(=N)N)cc2)cc1,,inactive
Oc1ccc(Cc2ccccc2O)cc1,,inactive
CC1=CC(=O)c2ccccc2C1=O,,inactive

# Molecular target: Estrogen receptor (Homo sapiens) (UniProt P03372)
# Test: OT_ER_ERaERa_1440: Odyssey Thera (OT) 24-hour HEK293T Protein-Complementation Assay for Estrogen Receptor-alpha/-alpha Homodimer (AID 2283349);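 also: hits raise fluorescence above DMSO for agonists and antagonists alike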
# Method in brief: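 Cells (HEK293T) carrying the fragment-tagged ERα LBD (aa 310-547) pair are treated with chemical for 24 hours. Nuclear and/or cytoplasmic fluorescence is then quantified on a laser scanning cytometer. Activity is scored as signal gain against DMSO.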
row,Compound,outcome
1,NC(=NCCCCCCN=C(N)/N=C(\N)Nc1ccc(Cl)cc1)/N=C(\N)Nc1ccc(Cl)cc1,inactive
2,CN(C)CCOC(c1ccccc1)c1ccccc1,inactive
3,C=CC(C)(CCC=C(C)C)OC(C)=O (centres undefined),inactive
4,CCCCc1oc2ccccc2c1C(=O)c1cc(I)c(OCCN(CC)CC)c(I)c1,inactive
5,N=C(N)c1ccc(OCCCCCOc2ccc(C(=N)N)cc2)cc1,inactive

# Molecular target: Estrogen receptor (Homo sapiens) (UniProt P03372)
# Test: OT_ER_ERaERa_0480: Odyssey Thera (OT) 8-hour HEK293T Protein-Complementation Assay for Estrogen Receptor-alpha/-alpha Homodimer (AID 2283351);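 also: rise in fluorescence from reassembled reporter fragments on ERα LBD homodimer in nucleus or whole cell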
# Method in brief: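 HEK293T cells stably expressing a PCA pair of ER alpha LBD (residues 310-547) were dosed for 8 hours. The gain in fluorescence intensity, nuclear for agonists and whole-cell for antagonists, was measured by laser scanning cytometry against DMSO vehicle.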
row,Compound,outcome
1,NC(=NCCCCCCN=C(N)/N=C(\N)Nc1ccc(Cl)cc1)/N=C(\N)Nc1ccc(Cl)cc1,inactive
2,CN(C)CCOC(c1ccccc1)c1ccccc1,inactive
3,C=CC(C)(CCC=C(C)C)OC(C)=O (centres undefined),inactive
4,CCCCc1oc2ccccc2c1C(=O)c1cc(I)c(OCCN(CC)CC)c(I)c1,inactive
5,N=C(N)c1ccc(OCCCCCOc2ccc(C(=N)N)cc2)cc1,inactive

# Molecular target: Estrogen receptor beta (Homo sapiens) (UniProt Q92731)
# Sequence (Q92731 whole entry, looked up): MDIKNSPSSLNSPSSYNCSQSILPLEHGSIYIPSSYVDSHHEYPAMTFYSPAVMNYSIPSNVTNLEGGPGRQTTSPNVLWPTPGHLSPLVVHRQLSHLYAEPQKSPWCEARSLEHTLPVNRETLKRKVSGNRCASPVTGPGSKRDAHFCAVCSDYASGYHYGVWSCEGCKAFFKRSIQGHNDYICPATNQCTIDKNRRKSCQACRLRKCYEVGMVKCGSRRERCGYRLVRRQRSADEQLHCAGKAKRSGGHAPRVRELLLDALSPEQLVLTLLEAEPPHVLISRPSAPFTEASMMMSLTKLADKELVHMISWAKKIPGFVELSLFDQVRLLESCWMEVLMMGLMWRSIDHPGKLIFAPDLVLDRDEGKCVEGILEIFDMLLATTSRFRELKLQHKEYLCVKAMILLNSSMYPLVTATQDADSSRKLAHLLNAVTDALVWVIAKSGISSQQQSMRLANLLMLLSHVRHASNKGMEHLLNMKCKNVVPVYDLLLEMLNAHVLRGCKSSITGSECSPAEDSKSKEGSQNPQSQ
# Test: OT_ER_ERbERb_0480: Odyssey Thera (OT) 8-hour HEK293T Protein-Complementation Assay for Estrogen Receptor-beta/-beta Homodimer (AID 2283357);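 also: active means signal gain over DMSO baseline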
# Method in brief: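 Homodimerization of ER-beta LBD measured by protein-fragment complementation in HEK293T; 8 h dosing; fixed, Draq5 counterstain; fluorescence intensity gain over DMSO baseline, positive fitting direction; laser scanning cytometry.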
row,Compound,outcome
1,c1cnc2c(c1)ccc1cccnc12,inactive
2,O=C(CCCN1CCC(O)(c2ccc(Cl)cc2)CC1)c1ccc(F)cc1,inactive
3,CCCCc1oc2ccccc2c1C(=O)c1cc(I)c(OCCN(CC)CC)c(I)c1,inactive
